Screens from PubChem.
G9a block: G9a (human) methyltransferase inhibition; Q96KQ7; G9a H3K9 monomethylation, AlphaScreen, 2 h; Potency, µM (highest dose often 102 µM), for the others: at the top dose activity, negative = inhibition, hits mostly inhibitors; actives 8.8% (n = 350,000); note: % is set by controls: 0 for no effect and ±100 for the full control effect; nearly all actives have a fitted effect of over 75% in size
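Enzyme 20 nM + cpd, 15 min RT; add b-H3K9 pep 500 nM / SAM 20 uM; 2 h RT; anti-H3K9me1 Ab 0.5 ug/mL + SA donor / anti-rabbit acceptor beads 20 ug/mL each, 10 min; AlphaScreen read.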
HP1b chromo inh: blocks HP1-beta chromodomain binding to methylated histone tails | P83916 | AlphaScreen HP1-beta / biotin-H3K9me3 peptide binding | Potency, µM (top dose mostly 114 µM), for the others: at the top dose activity change, negative = inhibition, hits mostly inhibitors | actives 0.56% (n = 390,000) | AID 540317; note: nearly all actives have a fitted effect of over 70% in size
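AlphaScreen: HP1-beta (50 nM) preformed 30 min with biotin-H3(1-18)K9me3 peptide (50 nM) in PBS pH 7.4, 0.01% Tween-20. Compound added for 30 min at RT, then streptavidin donor/nickel chelate acceptor beads (10 ug/mL) for 30 min.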
L3MBTL1 block: L3MBTL1 (human) inhibition. actives 0.66% (n = 230,000). AlphaScreen L3MBTL1–H3K9me1 peptide binding. Q9Y468. AID 485360. Potency, µM (series often up to 57.1 µM), inactives show at the highest dose activity, negative = inhibition, most hits filed as inhibitors; note: % is set by controls: 0 for no effect and ±100 for the full control effect; nearly all actives have a fitted effect of over 60% in size
Target sequence (Q9Y468 whole entry, looked up): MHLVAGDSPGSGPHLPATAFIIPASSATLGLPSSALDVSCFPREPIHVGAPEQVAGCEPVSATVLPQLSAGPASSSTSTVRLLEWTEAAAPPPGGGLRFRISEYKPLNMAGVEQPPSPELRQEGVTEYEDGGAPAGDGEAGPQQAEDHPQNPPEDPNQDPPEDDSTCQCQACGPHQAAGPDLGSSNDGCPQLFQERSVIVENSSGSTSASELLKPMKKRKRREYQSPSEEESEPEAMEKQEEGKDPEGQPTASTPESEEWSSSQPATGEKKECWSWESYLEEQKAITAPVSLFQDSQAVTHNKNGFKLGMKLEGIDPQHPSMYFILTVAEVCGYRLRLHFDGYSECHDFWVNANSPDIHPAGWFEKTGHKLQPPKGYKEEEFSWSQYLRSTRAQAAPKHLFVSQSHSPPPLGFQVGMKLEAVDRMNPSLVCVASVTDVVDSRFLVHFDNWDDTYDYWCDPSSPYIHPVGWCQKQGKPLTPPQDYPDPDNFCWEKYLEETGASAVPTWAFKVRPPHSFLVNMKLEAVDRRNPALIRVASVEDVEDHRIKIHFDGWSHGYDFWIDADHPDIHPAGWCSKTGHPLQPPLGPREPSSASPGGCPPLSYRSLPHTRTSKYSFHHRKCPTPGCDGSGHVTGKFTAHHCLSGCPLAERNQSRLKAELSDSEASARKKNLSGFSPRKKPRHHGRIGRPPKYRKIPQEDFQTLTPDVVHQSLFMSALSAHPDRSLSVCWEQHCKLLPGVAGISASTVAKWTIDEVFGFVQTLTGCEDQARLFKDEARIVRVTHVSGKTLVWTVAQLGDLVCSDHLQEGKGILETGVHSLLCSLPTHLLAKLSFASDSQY
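AlphaScreen proximity signal between nickel-chelate acceptor and streptavidin donor beads (final 10 ug/mL) reports binding of 50 nM L3MBTL1 to 75 nM biotin-H3 K9me1 peptide; complex incubated with compounds 30 min at room temperature; cefsulodin titration as control.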
BAZ2B block: blocks human BAZ2B; Q9UIF8; AlphaScreen BAZ2B-H3K14Ac peptide displacement; Potency, µM (titrated, usually from 114 µM), for the others: top-dose activity change, negative = inhibition, usual class: inhibitors; actives 4.4% (n = 360,000); AID 504333; note: % is set by controls: 0 for no effect and ±100 for the full control effect; nearly all actives have a fitted effect of over 60% in size
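Compounds, titrated to a top concentration of 110 uM, were incubated 30 min at room temperature with preformed BAZ2B/acetyl-K14 H3 peptide complex (50 nM each). Proximity signal was measured by AlphaScreen after 20 min with beads.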
JMJD2A Tudor: blocks the human JMJD2A Tudor domain | Potency, µM (series often up to 114 µM), for the others: at the highest dose activity change, negative = inhibition, most hits filed as inhibitors | AID 504339 | AlphaScreen JMJD2A-Tudor / H3K4me3 peptide binding | actives 4.4% (n = 390,000); note: % is set by controls: 0 for no effect and ±100 for the full control effect; nearly all actives have a fitted effect of over 50% in size
Starred values were filed as active, the others as inactive; ? = inconclusive; . = no result given; [ ] = remark or other dose. Sampled rows, rich in hits. Any-hit rate of the full collection: about 11%. Calls come from the whole dose curve; as a rule, active = well fitted inhibition curve with a large enough effect; inconclusive = small, poorly fitted or top-dose-only effect; inactive = no such curve, though single readings can be large or run the other way. Potency is the fitted concentration of half-maximal effect.

SMILES	G9a block	HP1b chromo inh	L3MBTL1 block	BAZ2B block	JMJD2A Tudor
CCc1ccccc1NC(=O)Cn1ccn(-c2cc(C)cc(C)c2)c(=O)c1=O	-44%[59 µM]	20%	.	-9%	-6%
COc1ccc(Cl)cc1NC(=O)c1cc(S(=O)(=O)NC2CCCCCC2)ccc1F	3%[59 µM]	29%	.	3%	-17%
COc1ccc(CN(C(=O)Cc2c[nH]c3ccccc23)C(C(=O)NC2CCCCC2)c2ccc(C)o2)cc1 (stereo unspecified)	?	0%	-1%	-30%	?
O=C1CN(C(=O)CNC(=O)c2ccccc2Cl)c2ccccc2N1	7%	15%	.	9%	-11%
COc1ccc2cc3cc(C(=O)Nc4ccccc4C)oc3nc2c1	?	7%	.	.	-26%
CCOC(=O)c1cc2c(=O)n3ccccc3nc2n(Cc2ccco2)c1=NC(=O)c1cccc(Br)c1	?	28%	.	50µM*	-6%
N#Cc1nc(-c2ccc(OCc3ccccc3Cl)cc2)oc1NCCCn1ccnc1	?	.	.	65%	.
COc1ccc(C(=O)/C=C2\Sc3ccccc3N2C)cc1	?	85%	35%	16%	30%
Cc1cc2n(n1)SC(Nc1cc(Cl)ccc1Cl)N2 (stereo unspecified)	7.9µM*	-4%	?	2%	-32%
COC(=O)c1c(NC(=O)/C=C/c2ccc(OC)c(OC)c2)sc2c1CCC2	-8%[59 µM]	1%	.	-1%	-11%
COc1cccc(NC(=S)Nc2ccc(O)cc2)c1	8.9µM*	-20%	.	?	-20%
CC1=CSC2=NC(=O)/C(=C\c3cccn3-c3ccc([N+](=O)[O-])cc3)C(=N)N12	-19%	84%	-7%	10%	?
Cc1cc(/C=C2/SC(=S)N(c3ccc([N+](=O)[O-])cc3)C2=O)c(C)n1-c1cccnc1	10µM*	-31%	-3%	?	?
CC(C)OCCCNC(=O)CN1C(=O)c2cccc3cccc1c23	34%	19%	7%	1%	-7%
COc1c([N+](=O)[O-])cc(C(=O)NNC(=O)c2ccc(C)cc2)cc1[N+](=O)[O-]	1%	14%	3%	-6%	-20%
COc1ccc(N2CCN(C(c3ccccc3)c3nnnn3C(C)C)CC2)cc1 (stereo unspecified)	.	2%	.	.	?
O=C(/C=C/c1ccccc1)CCN1CCOCC1	.	-24%	.	.	89µM*
Cc1cc(C)c(-c2csc(NC(=O)C3=NN(c4ccccc4)C(=O)CC3)n2)c(C)c1	28µM*	39%	-20%	-6%	-26%
COc1ccc(S(=O)(=O)Nc2cccc3c2O[C@H](CN(C)C(=O)Nc2ccc(C(F)(F)F)cc2)[C@@H](C)CN([C@H](C)CO)C3=O)cc1	.	28%	-4%	.	-25%
CC1(c2ccc(OC(F)F)cc2)NC(=O)N(CC(=O)Nc2ccc(N3CCCCC3)cc2)C1=O (stereo unspecified)	7.1µM*	?	-22%	?	?
COC(=O)c1ccc2c(=O)[nH]c(CSc3nc(C)cs3)nc2c1	40µM*	11%	-6%	-16%	-8%
CC(=O)NC(Cc1ccccc1)C(=O)NC(Cc1ccccc1)C(=O)O (stereo unspecified)	?	41%	.	-14%	0%
Cc1cc(NC(c2nnc(-c3ccccc3)o2)c2ccccc2F)ccc1Br (stereo unspecified)	18%[59 µM]	85%	.	28%	-7%
COc1ccc(NC(=O)C(C(C)C)N2Cc3ccccc3C2=O)cc1 (stereo unspecified)	-5%[59 µM]	7%	.	3%	-24%
CCOC(=O)N1CCN(S(=O)(=O)c2ccc(C(=O)Nc3nnc(CSC)o3)cc2)CC1	-3%[59 µM]	51%	16%	79µM*	45µM*
SMILES	G9a block	HP1b chromo inh	L3MBTL1 block	BAZ2B block	JMJD2A Tudor
CN(C)S(=O)(=O)c1cccc(CSCc2cccc(S(=O)(=O)N(C)C)c2)c1	18%	24%	.	5%	1%
COc1cccc(N2CCN(Cc3nc(N)nc(Nc4ccccc4OC)n3)CC2)c1	-5%[59 µM]	18%	-13%	50µM*	-27%[57.1 µM]
COc1cccc(/C=C2/C(=O)NN(c3ccc(F)cc3)C2=O)c1	45µM*	-27%	.	-17%	-19%
O=C(Nc1nnc(C2CC2)s1)C1Cc2ccccc2CN1C(=O)c1ccco1 (stereo unspecified)	20µM*	?	?	50µM*	?
c1ccc(-n2cnc3cc(NCc4ccco4)ccc32)cc1	11µM*	?	-25%	?	79µM*
COc1ccc(C2(c3ccc(OC)cc3)NC(=O)N(CC(=O)Nc3ccccc3C)C2=O)cc1	.	16%	.	-1%	-30%
Cc1cc(C)c(NC(=O)CS(=O)CC(=O)Nc2ccc(F)cc2F)c(C)c1 (stereo unspecified)	29%[12.7 µM]	21%	.	-10%	-11%
CC(C)OC(=O)Cn1c(-c2ccccc2)c(-c2ccccc2)nnc1=O	.	42%	.	-15%	-10%
CS(=O)(=O)N1CCN(c2ccc([N+](=O)[O-])c(NCc3ccc(Cl)cc3)c2)CC1	25%[59 µM]	8%	7%	?	89µM*
COCCOC(=O)c1c(C)n(C)c2ccc(OC(=O)c3c(OC)cccc3OC)cc12	8.9µM*	-21%	.	-27%	-19%
COc1ccc(-c2ccc(CCC(=O)O)o2)cc1	28µM*	-25%	-9%	-30%	79µM*
CCOC(=O)N1CCC(NS(=O)(=O)c2ccc(NC(C)=O)c(Cl)c2)CC1	13%	18%	-3%	-7%	3%
COc1cc(-c2nc3ccc(C)cn3c2Nc2ccc3c(c2)OCCO3)ccc1O	22µM*	50µM*	?	14µM*	?
COc1ccc(OCCn2ccnc2)cc1	-9%[0.501 µM]	33%	1%[2.29 µM]	-10%	4%
CCOC(=O)c1cc(C)n(-c2ccccc2)c1C	4%	1%	-12%	79µM*	-29%
CC(C)(C)Nc1nc(C#N)nc(Nc2ccccc2)n1	.	.	.	.	-12%
O=C(NCc1cccs1)c1cccnc1SCCS(=O)(=O)c1ccc(C(F)(F)F)cn1	16µM*	40%	7%	2%	-15%
O=C(O)/C=C/C(=O)NNC(=O)c1ccccc1Br	11%[0.0925 µM]	16%	15%	?	-34%
Fc1ccc(Nc2ncncc2-c2ccccc2C(F)(F)F)cc1	-21%[0.501 µM]	.	.	.	.
Cc1ccc(CCNC(=O)c2cnc3c(C)cccn3c2=O)cc1	15%[59 µM]	18%	.	0%	-4%
CC1CCN(C2=C(NS(=O)(=O)c3ccc(Br)cc3)C(=O)c3ccccc3C2=O)CC1	8.9µM*	6.3µM*	.	4.5µM*	8.9µM*
COc1ccc(C(=O)Nc2cc3cc(Cl)ccc3oc2=O)cc1OC	-3%[59 µM]	19%	.	0%	-11%
CCN(Cc1ccccc1)C(=O)CC(=O)N(CC)Cc1ccccc1	-5%	7%	.	-19%	-6%
CCN(C(=O)c1coc(=O)c2ccccc12)c1ccccc1C	-22%[59 µM]	34%	.	-15%	-10%
